The whole screen tested about 1,100 compounds, of which about 760 (69%) were called active. How the calls were made is not given here. So high a share suggests a set chosen from earlier hits. Some of the results follow.
Assay: M. tuberculosis growth inhibition, HTS (AID 1259417);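 further: bacteria grown with compound for 5 days at 37 °C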
Settings: stronger effect = higher value, concentration not given here
[1] = M. tuberculosis DsRed fluorescence growth inhibition
[2] = M. tuberculosis growth inhibition

Structure (SMILES)	inhibition [1]	inhibition [2]
Cc1cc(C(C)(C)C)ccc1OCCCCn1ccnc1	99.4% (active)	99.7%
CN1CCC(O)(c2cccs2)C(C(=O)c2cccs2)C1 (stereo not drawn)	100% (active)	98.7%
O=C(CSc1ccc(Br)cc1)Nc1ccccc1F	1.79% (active)	46.4%
Cc1c(Cl)ccc2sc(N(CCCn3ccnc3)C(=O)c3ccco3)nc12	98.6% (active)	99.5%
O=C(Nc1nc(-c2ccccc2)c(-c2ccccc2)o1)c1ccc(F)cc1	93.6% (active)	93.3%
CC1=CC(C)(C)Nc2ccc(OC(=O)c3cccnc3)cc21	9.4% (active)	36.8%
Clc1ccc(-c2nnc(SCc3ccon3)o2)c(Cl)c1	82.2% (active)	64.9%
COC(=O)C(Oc1ccc2c(c1)oc(=O)c1cc(OC)ccc12)c1ccccc1 (stereo not drawn)	27.2% (active)	79.5%
C=CCOC(=O)COc1ccc2cc(-c3ccc(Cl)cc3)c(=O)oc2c1	98.9% (active)	99.5%
COc1ccc(-n2c(C)nc3sc4c(c3c2=O)CCCC4)cc1	-4.71% (inactive)	-14.1%
Cc1nc2ccccc2n1CC(O)COc1ccc(C2C=CCC2)cc1 (stereo not drawn)	101% (active)	101%
COc1cccc(OC)c1C(=O)Nc1ccc(Cl)c(-c2nc3ccccc3s2)c1	72.8% (active)	62.9%
C=CCOC(=O)COc1ccc2c(C)c(-c3ccccc3)c(=O)oc2c1	71.8% (active)	92.5%
COc1ccc(-c2nc(NC(=O)c3ccccc3)n[nH]2)cc1OC	97.2% (active)	96.7%
CCOC(=O)CSc1nnc(-c2ccc([N+](=O)[O-])cc2)o1	95.7% (active)	95.6%
CCCOC(=O)CSc1nnc(-c2cc(OC)c(OC)c(OC)c2)o1	71.2% (active)	87.3%
CCOC(=O)c1c(CSc2ccccc2)n(-c2ccccc2)c2ccc(O)c(CN(C)C)c12	92.7% (active)	91.9%
C=CCSc1nnc(-c2ccc([N+](=O)[O-])cc2)o1	99.2% (active)	99.1%
CCCCC(=O)Nc1nnc(-c2ccc(Cl)s2)o1	0.12% (inactive)	19.7%
O=C1Nc2ccccc2/C1=N/N=C/C1=C(N2CCOCC2)C(=C\c2ccccc2)/CC1	-1.05% (inactive)	-11.8%
O=C(c1ccco1)N(CCCn1ccnc1)c1nc2ccc(Cl)cc2s1	97.8% (active)	99.1%
O=C(OCC#CCSc1nnc(-c2ccccc2)o1)c1ccco1	44% (active)	10.3%
CCOC(=O)COc1ccc2c(=O)c(-c3ccccc3)coc2c1	96% (active)	97%

Structure (SMILES)	inhibition [1]	inhibition [2]
CC(C)(C)c1cc(Cl)ccc1OCCn1ccnc1	90.4% (active)	95%
N#Cc1ccc(-c2ccc(OCC(N)=O)cc2)cc1	17.9% (active)	86.6%
Cc1ccc(-n2c(=O)oc3ccc(Cl)cc3c2=O)cc1Cl	100% (active)	101%
N#Cc1cc2c(nc1SCC(=O)OCc1ccccc1)CCC2	99.7% (active)	99.7%
CCOC(=O)c1cnc2ccc(OC)cc2c1Nc1ccc2c(c1)OCCO2	36.6% (active)	24%
O=C(Nc1nnc(-c2cc(Cl)ccc2Cl)o1)c1cccs1	83.8% (active)	82.4%
CCOc1ccc(-c2nnc(SCC(=O)Nc3cc(C)on3)o2)cc1	-1.63% (active)	32.7%
O=C(CC12CC3CC(CC(C3)C1)C2)Nc1ccc(F)c(Cl)c1	98.3% (active)	95.1%
Cc1ccc(C(=O)Nc2ccc([N+](=O)[O-])cc2)s1	98.3% (active)	94.8%
OC(COc1ccccc1Cl)CN1CCN(C(c2ccccc2)c2ccccc2)CC1 (stereo not drawn)	-4.97% (inactive)	-9.36%
Oc1ccc(Br)cc1C1=NNC(c2ccc(F)cc2)C1 (stereo not drawn)	99.5% (active)	100%
CCc1ccc(/C=c2\s/c(=C/C(=O)C(C)(C)C)[nH]c2=O)cc1	99.8% (active)	99.5%
COC(=O)COc1cccc(NC(=O)COc2ccccc2)c1	50% (active)	64.5%
COC(=O)C(CC(C)C)NC(=O)/C=C/c1ccc(Cl)cc1 (stereo not drawn)	53.1% (active)	45.8%
CCOC(=O)COc1ccc2c(C)c(-c3ccc(OC)c(OC)c3)c(=O)oc2c1	10.3% (active)	36.5%
CN1CCN(C(=S)NC(=O)c2ccc(-c3ccccc3)cc2)CC1	0.913% (inactive)	-8%
O=C(CC12CC3CC(CC(C3)C1)C2)Nc1cccc(Cl)c1	64.1% (active)	34.5%
O=C(OCC(=O)c1c[nH]c2ccccc12)c1ccc([N+](=O)[O-])s1	61.6% (active)	52.7%
COC(=O)C(CC(=O)c1ccc(Br)cc1)n1ccnc1 (stereo not drawn)	100% (active)	100%
Cc1c(Cc2ccc(Cl)cc2)c(NCCCN(C)C)n2c(nc3ccccc32)c1C#N	14.4% (inactive)	-9.38%
CCCn1nnc(NC(=O)COc2ccc(C3CCCCC3)cc2)n1	26.3% (active)	72.9%
COc1ccc(-c2nsc(SCC(=O)NCc3ccco3)n2)cc1	93.1% (active)	66.6%
Cc1ccc(C(=O)N2CCN(c3ccc(NC(=O)COc4c(C)cc(C)cc4Br)cc3)CC2)cc1	-0.254% (inactive)	-20.4%

Structure (SMILES)	inhibition [1]	inhibition [2]
Cc1cccc(OCCCn2cnc3cc(C)c(C)cc32)c1	88% (active)	97.5%
COC(=O)CSc1ncnc2c1nnn2Cc1ccc(F)cc1	99.8% (active)	99.8%
O=C(Oc1ccc(Cl)cc1)c1ccc(N2CCOCC2)c([N+](=O)[O-])c1	4.2% (inactive)	24.6%
CSc1nc2ccc(NC(=O)C3CC(=O)N(Cc4ccccc4)C3)cc2s1 (stereo not drawn)	10.7% (inactive)	22.1%
Cc1ccc(NC(=O)C23CC4CCC(CC(C4)C2)C3)cc1	99.7% (active)	96.9%
Cc1ccc(-c2c[n+](CC(=O)Nc3nc(-c4ccc(F)cc4)cs3)c3n2CCC3)cc1	15.8% (inactive)	14.8%
CCOC(=O)COc1ccc(C=C2Oc3cc(OC)ccc3C2=O)cc1	60.8% (active)	79.9%
Cc1ccc2sc(NNC(=O)c3cc4ccccc4oc3=O)nc2c1C	3.35% (active)	33.4%
Nc1c(C(=O)Nc2ccc(Br)cc2)sc2nc3c(c(-c4cccs4)c12)CCCC3	5.67% (inactive)	-16.7%
CCOC(=O)c1cc(-c2csc(-c3ccc(C(F)(F)F)cc3)n2)on1	63.4% (active)	83.4%
NC(=O)c1c(NC(=O)c2cccc(F)c2)sc2c1CCC2	-2.04% (inactive)	-14.1%
O=C(Nc1nnc(-c2ccc3c(c2)CCCC3)o1)c1ccc([N+](=O)[O-])s1	79% (active)	93.9%
COC(=O)COc1ccc2c(-c3ccc(OC)cc3)cc(=O)oc2c1	97.7% (active)	98.3%
CCOC(=O)c1sc(NC(=O)CCSc2ccccc2)cc1C	96.9% (active)	84.1%
Cc1ccc(-n2cnc3cc(NCc4cccs4)ccc32)cc1	18.8% (active)	35.4%
O=C(C=Cc1ccccc1)Nc1nnc(-c2ccc3c(c2)CCCC3)o1	8.27% (inactive)	19.3%
c1ccc(CCNc2nc3ccccc3[nH]2)cc1	21.4% (active)	32.9%
CC(C)=CCN1CCN(CCC2=C(C)CCCC2(C)C)CC1CCO (stereo not drawn)	-2.34% (inactive)	-26.9%
CC(C)(C)c1cnc(NC(=O)c2ccccc2O)s1	71.4% (active)	28.1%
CC(Oc1ccc(C(=O)NCCc2ccccc2)cc1)C(=O)OCc1ccccc1 (stereo not drawn)	36.1% (active)	55.5%
O=C(Nc1nnc(-c2ccco2)o1)c1cccs1	17.8% (active)	40.1%
COc1cc(C(=O)Nc2sc3c(c2C(N)=O)CCCC3)c(Br)c(OC)c1OC	27.3% (inactive)	4.82%
Clc1ccc(OCc2ccccc2Cl)c(CNC2CCCCC2)c1	99.2% (active)	99.3%

Structure (SMILES)	inhibition [1]	inhibition [2]
Cc1ccc(-c2nnc(NC(=O)C3CC3)o2)c(C)c1	49.6% (active)	76.4%
COc1ccccc1-c1cnn2c(Nc3cccc(Cl)c3)cc(C)nc12	32.5% (active)	72.2%
O=S(=O)(Nc1cc(Br)c(O)c2ccccc12)c1ccc(F)cc1	3.24% (inactive)	-11.2%
Cc1cc(C)nc(N=C(N)Nc2cc(Cl)ccc2Oc2ccccc2)n1	97.1% (active)	99.6%
O=c1[nH]c(C=Cc2cccc3ccccc23)nc(O)c1[N+](=O)[O-]	3.53% (inactive)	9.27%
CCc1ccc(Nc2nnc(SCC(=O)Nc3cccnc3Cl)s2)cc1	7.74% (inactive)	23.1%
CCOC(=O)c1c(NC(=O)c2cc(-n3cnnc3)ccc2Cl)sc2c1CCCC2	37.7% (active)	36.2%
N#Cc1c(SCC(N)=O)nsc1SCc1ccccc1Cl	20.8% (active)	61.7%
O=[N+]([O-])c1ccc(NCCNc2nc3ccccc3nc2N2CCOCC2)cc1	8.52% (inactive)	-3.69%
CC1(C)CC(=O)C2=C(C1)OC(N)=C([N+](=O)[O-])C2c1ccc(C#N)s1 (stereo not drawn)	10.4% (active)	32.4%
N#Cc1ccccc1NC(=O)CSc1nc2cc3ccccc3cc2[nH]1	2.65% (inactive)	10.4%
Cc1ccccc1C(=O)Nc1nnc(-c2ccco2)o1	47.6% (active)	71.5%
Cc1cccc(OCC(O)CN2CCN(CCN3C(=O)c4cccc5cccc(c45)C3=O)CC2)c1C (stereo not drawn)	3.21% (inactive)	-19.3%
CC(=NNc1nc(=O)[nH]nc1C)c1ccccc1O	98.6% (active)	98.8%
COC(=O)COc1ccc(CSCC(=O)Nc2ccc3ccccc3c2)cc1	33.1% (active)	58.5%
FC(F)(F)c1ccccc1Nc1nc(-c2ccccn2)cs1	90.1% (active)	86.1%
Cc1ccc(C)c(OCC(=O)Nc2ccc(C(=O)OC(C)C)cc2)c1C	8.22% (inactive)	-22.5%
CC(=O)Oc1cccc2ccc(C=Cc3cccc(Br)c3)nc12	87.4% (active)	84%
COC(=O)c1cc(NC(=O)CC23CC4CC(CC(C4)C2)C3)cc(C(=O)OC)c1	11.6% (inactive)	-29%
O=C(NCCc1ccc(F)cc1)NC12CC3CC(CC(C3)C1)C2	100% (active)	96.2%

— PubChem BioAssay AID1259417 (TB Discovery Research, Infectious Disease Research Institute, 2018)
